We go through 39 molecules from PubChem BioAssay (EPA / NIEHS).

Where “and” joins values, the source holds several entries; their conditions need not be identical. Equal values may be shown once. More than one record can exist for a structure, and the calls need not agree. Calls of active or inactive are those of the source. Rule for the calls: active = hit-call score of the fitted dose curve at least 0.9, where 1 is the maximum; inactive = score below 0.9.

Read-out in the test: Apolipoprotein A-V (APOA5) gene, APOA5 (gene 116519)
Kind of test: LTEA_HepaRG_APOA5: Life Technologies and Expression Analysis (LTEA) Assay for Apolipoprotein A-V (APOA5) gene using HepaRG (AID 2283474). Particulars: mRNA level, 48 h; actives raise or lower the signal. The procedure:
LTEA_HepaRG is a cell based, multiplexed-readout assay that uses HepaRG, a human liver cell line, with measurements taken at 48 hours after chemical dosing on a 96-well plate.LTEA_HepaRG_APOA5 is one of 102 assay component(s) measured in the LTEA HepaRG cell culture assay. It is a marker of Steatosis.Data from the assay component LTEA_HepaRG_APOA5 was analyzed into 1 endpoint. This assay endpoint, LTEA_HepaRG_APOA5, was analyzed with bidirectional fitting relative to DMSO as the negative control and baseline of activity. Using a type of inducible reporter, measures of mRNA induction for gain or loss-of-signal activity can be used to understand regulation of transcription factor activity. To generalize the intended target to other relatable targets, this assay endpoint is annotated to the apolipoprotein intended target family, where the subfamily is Steatosis.
A total of 1060 chemcials from the ToxCast library were tested in eight-point concentration-response experiments. Cell culture and cytotoxicity assays were conducted at Thermo Fisher Scientific's Custom Services facility (Madison, WI). A single lot of human HepaRG cells (Thermo Fisher Scientific, Frederick, MD) was used for the cell culture experiments. 96-well format collagen type I coated plates of human HepaRG cells were prepared using established methods. Briefly, cryopreserved HepaRG cells were thawed, plated at a density of approximately 100,000 cells/well in HepaRG Thaw, Plate, and General Purpose media (HPRG770, Thermo Fisher Scientific), and incubated for 48 hours. 0.5% DMSO was selected as vehicle control to balance the requisite need of DMSO in HepaRG cultures to maintain differentiation (for example, baseline metabolism, proportions of hepatocytes vs. cholangiocytes), while enabling further hepatic receptor pathway activation (for example, PXR and CAR) in response to chemical exposure. 48 hours after plating, the culture medium was replaced with HepaRG Serum-Free Incudtion Media. Cells were exposed to each test chemical in duplicate and maintained in CO2 incubators for another 48 hours. Chemical plates were thawed to room temperature and 200x concentrations of treatment groups were prepared. 8-point conentration-reponse curves were made with the highest exposure at 100 uM, followed by half-log dilutions, all in 0.5% DMSO. Each test plate contained variouse controls, induction positive controls (1mM phenobarbital), cytotoxicity positive controls ([…] aflatoxin B1), vehicle controls (0.5% DMSO), and total lysis controls (0.5% DMSO). Cell morphology images were taken using an Essen IncuCyte FLR automated microscope, with six 96-well plates imaged in about 24 minutes. Images were captured and exported and JPEG files. Spent culture media was transfered to black-well plates for the LDH assay, and remaining media was sorted at -80 C for later use. Cells were treated with RLT buffer and frozen until shipped for gene expression analysis. Total RNA was isolated from the cell suspension in 75 uL of Buffer RLT (Qiagen, Germantown, MD 20874) by Quintiles/Expression Analysis (Durham, NC) using a custom isolation procedure. Total RNA from each plate well was transferred to a preamplification plate. Fluidigm's 96.96 Dynamic ArrayTM (Fluidigm, Amsterdam, the Netherlands) technology was used for gene expression analyses by quantitative reverse transcription polymerase chain reaction (qRT-PCR, performed by Quintiles/Expression Analysis, Durham, NC)89. Standard TaqManTM Assays (Applied Biosystems/ThermoFisher Scientific, Foster City, CA) were used to assess the expression of 93 genes selected based on their selectivity and sensitivity to important hepatic receptors known to be modulated by environmental chemicals; importance in human hepatocyte functionality; and hepatotoxicity. […]
`CC(Oc1ccc(Cl)cc1Cl)C(=O)O` (stereo not given): the outcome was inactive. The same measure, in the same setting: next, `COC(=O)C(C)Oc1ccc(Oc2ccc(Cl)cc2Cl)cc1` (stereo not given): “inactive”.

What is called AC50 is the concentration giving half of the maximal activity seen. Turning to `C=CCC1=C(C)C(OC(=O)C2C(C=C(C)C)C2(C)C)CC1=O` (stereo not given), the outcome was inactive and the AC50 is 0.000839 µM (active). On to `N#CC(CCc1ccc(Cl)cc1)(Cn1cncn1)c1ccccc1` (stereo not given), for which the AC50 was 50 µM (active). Turning to `C=CC1(C)OC(=O)N(c2cc(Cl)cc(Cl)c2)C1=O` (stereo not given), the outcome was inactive. With `COc1ccc(C(c2ccc(OC)cc2)C(Cl)(Cl)Cl)cc1`, the AC50 is 70.9 µM (active). In the case of `CCOP(=S)(OCC)SCn1c(=O)oc2cc(Cl)ccc21`, the molecule was called inactive. With `CCCCOC(=O)c1ccccc1C(=O)OCCCC`, the molecule was classed as inactive. Same read-out and setting: under `COC(=O)c1ccccc1C(=O)OC` stands “inactive”; under `Oc1ccccc1-c1ccccc1`, “inactive”.

Consider `CCOC(=O)CC(SP(=S)(OC)OC)C(=O)OCC` (stereo not given), for which the call was inactive. On the same count and under the same terms, next, `COP(N)(=O)SC` (stereo not given): “inactive”. Regarding `CC(C)(C)c1ccc(CSc2cnn(C(C)(C)C)c(=O)c2Cl)cc1`, the AC50 is 12 µM (active).

Turning to `C=CCC1=C(C)[C@@H](OC(=O)[C@@H]2[C@@H](C=C(C)C)C2(C)C)CC1=O`, the call was inactive. Turning to `CCCC1COC(Cn2cncn2)(c2ccc(Cl)cc2Cl)O1` (stereo not given), the AC50 is 47.4 µM (active). Still for that read-out and setting: next, `N#Cc1cc(Br)c(O)c(Br)c1`: 21.2 µM (active). As for `CCON=C(CC)C1=C(O)CC(c2c(C)cc(C)cc2C)CC1=O` (stereo not given), the molecule was classed as inactive.

For the molecule `CS/C(C)=N/OC(=O)N(C)SN(C)C(=O)O/N=C(\C)SC`, the molecule was called inactive. As to `CCCCNC(=O)n1c(NC(=O)OC)nc2ccccc21`, the result was inactive. Take `COC(=O)N(OC)c1ccccc1COc1ccn(-c2ccc(Cl)cc2)n1`: the AC50 was 3.56 µM (active).

With `Cc1cc(Cl)ccc1OCC(=O)O`, the outcome was inactive. As for `CCCCNC(=O)OCC#CI`, the outcome was inactive. For the molecule `CC(C)Oc1cc(-n2nc(C(C)(C)C)oc2=O)c(Cl)cc1Cl`, the AC50 is 32.4 µM (active). As for `Cc1c(F)c(F)c(COC(=O)C2C(/C=C(\Cl)C(F)(F)F)C2(C)C)c(F)c1F` (stereo not given), the molecule was called inactive. Same read-out and setting: next, `CN(C)C(=S)SSC(=S)N(C)C`: “inactive”; `CCNc1nc(Cl)nc(NCC)n1`: “inactive”. Regarding `CC1COC(Cn2cncn2)(c2ccc(Oc3ccc(Cl)cc3)cc2Cl)O1` (stereo not given), the AC50 was 12.8 µM (active). Consider `CON(C)C(=O)Nc1ccc(Cl)c(Cl)c1`, for which the outcome was inactive.

As for `O=C(O)c1nc(Cl)ccc1Cl`, the molecule was classed as inactive. Still for that read-out and setting: under `CNC(=O)ON=CC(C)(C)SC` stands “inactive”. Regarding `CC1=C(C(=O)Nc2ccccc2)SCCO1`, the AC50 is 50 µM (active). On to `COc1cnc(OC)n2nc(NS(=O)(=O)c3c(OCC(F)F)cccc3C(F)(F)F)nc12`, for which the molecule was classed as inactive. As to `O=C(Nc1ccccc1)Nc1ccnc(Cl)c1`, the AC50 was 71.9 µM (active). As for `CCCN(CCC)c1c([N+](=O)[O-])cc(S(N)(=O)=O)cc1[N+](=O)[O-]`, the result was inactive. As for `O=C(O)COc1nc(Cl)c(Cl)cc1Cl`, the call was inactive. Regarding `N#Cc1nn(-c2c(Cl)cc(C(F)(F)F)cc2Cl)c(N)c1S(=O)C(F)(F)F` (stereo not given), the AC50 is 54.4 µM (active). The same measure, in the same setting: under `CCc1nn(C)c(C(=O)NCc2ccc(C(C)(C)C)cc2)c1Cl` stands 0.5 µM (active); under `OC(c1ccc(Cl)cc1)(c1cncnc1)c1ccccc1Cl` (stereo not given), 72.9 µM (active).

Consider `CO/C=C(/C(=O)OC)c1ccccc1Oc1cc(Oc2ccccc2C#N)ncn1`, for which the AC50 was 91.8 µM (active) and 78 µM (active) and 74.3 µM (active).
